11 molecules from PubChem BioAssay (NCI) can be followed below.

Compounds without any hit were thinned out: in the full panel of roughly 83,000, 20% have a hit.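 A percent growth of 40 corresponds to 60% growth inhibition; 0 means no net growth; -100 means all cells died. Active threshold: below 10.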 Activity calls are given as the source filed them.

For this test, the system named is HL-60(TB) leukemia. The test can be described thus: NCI-60 one-dose screen, 48 h (100 = growth as untreated, 0 = no growth, -100 = all killed). The conditions noted are these: 10 µM unless noted.
Take `CCOC(=O)C1=C(C)NC(SCc2nnc(-c3ccc(Cl)cc3)o2)=NC1c1ccc(Br)cc1` (stereo unspecified): the growth was 22.5% (inactive).

Take `O=[N+]([O-])c1ccc(OCCCOc2ccccc2)cc1`: the growth is 95.5% (inactive). The value for `O=C1NCN(c2ccccc2)C12CCN(CCCC(c1ccc(F)cc1)c1ccc(F)cc1)CC2` was 32.6% (inactive). With `CC(C)=CC[C@@H]1CC2(CC=C(C)C)C(=O)C(OC3(C(=O)c4ccccc4)C(=O)C4(CC=C(C)C)C[C@@H](CC=C(C)C)C(C)(C)C(CC=C(C)C)(C4=O)C3=O)(C(=O)c3ccccc3)C(=O)C(CC=C(C)C)(C2=O)C1(C)C` (stereo partly specified), the growth was -47.7% (active). As for `C=C1C(=O)O[C@H]2[C@H]1CC/C(COC(=O)NCc1ccc(Cn3c(=O)sn(CCCC)c3=O)cc1)=C\CC[C@@]1(C)O[C@@H]21`, the growth was -33.2% (active).

Take `N#Cc1c(NCc2ccccc2I)sc2c1CCCCC2`: the growth is 100% (inactive). Consider `CC(C)(O)C(=O)O`, for which the growth is 103% (inactive).

Regarding `O=c1ccn(C2CC=C(CO)O2)c(=O)[nH]1` (stereo unspecified), the growth was 91.9% (inactive). Consider `C=C1c2c(C)nn(-c3ccc(NC(C)=O)cc3)c2N(C)C23CC1C1(C)c4c(C)nn(-c5ccc(NC(C)=O)cc5)c4N(C)C(C)(CC12)C3` (stereo unspecified), for which the growth is -20.6% (active). For `CC1(C)C(=O)/C(=C\c2cccnc2)C[C@]2(C)[C@H]3CC[C@@H]4[C@H]5[C@H](C(=O)/C=C/c6cccnc6)CC[C@]5(C(=O)O)CC[C@@]4(C)[C@]3(C)CC[C@@H]12`, the growth is 0.806% [100 µM] (active). The value for `COc1cc(C(=O)/C=C/c2ccc(N3CCN(C)CC3)cc2)cc(OC)c1OC` was 98.2% (inactive).
